Compound activity from PubChem BioAssay.
Rows were chosen to be rich in hits. Some 2.8% of all compounds tested hit in one or more screens of this group.
Shn3 3UTR inh = inhibitors of Schnurri-3 3'UTR reporter in osteoblasts; 0.52% of 360,000 active; Clone20 osteoblast Shn3 3'UTR firefly luciferase, 24 h; inhibition, % at 12.5 µM;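 active = mean inhibition of at least 75% with every replicate also reaching 75%; inconclusive = mean inhibition at least 75% but some replicate below; inactive = mean inhibition below 75%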;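 also: 0% = median of neutral control wells and 100% = pilot-screen positive control compound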
HIF-2a block = HIF-2a inhibition; 0.72% of 360,000 active; inhibition, % at 18.8 µM; AID 624352; 786-0 RCC cells HIF-2a reporter, luciferase luminescence, overnight;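 active = inhibition of the luminescence signal of 40% or more relative to plate controls, in a single-dose primary screen at 18.75 µM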
KKLEB tox = CF airway cell cytotoxicity counter-screen. KKLEB CF airway cells viability, ATPlite luminescence, overnight; hits give low values; cells stimulated with P. aeruginosa culture filtrate. 0.36% of 360,000 active. activity change (cytotoxicity), % at 5 µM;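 active = corrected activity change at or below -50% at 5 µM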
TRPM1 prom inh = reduces MITF-dependent TRPM1 promoter luciferase signal; SK-MEL-5 TRPM1 promoter luciferase, 24 h; inhibition, % at 12.5 µM; 0.83% of 330,000 active;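 active = mean inhibition across replicates of 60% or more, whatever share of single replicates reaches that level; inconclusive = some that reach 60%, reason not given; inactive = mean inhibition across replicates below 60%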
CF NFkB block = inhibitors of cystic fibrosis induced NF-kB; inhibition, % at 5 µM; 0.86% of 360,000 active; KKLEB NF-kB-GFP reporter, PAF-induced, GFP fluorescence overnight;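 active = at least 50% inhibition at 5 µM, scaled per plate between neutral and stimulator controls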;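 also: PAF is a Pseudomonas aeruginosa culture filtrate used as stimulus; plate controls were PAF-stimulated DMSO wells for no effect and unstimulated DMSO wells for full effect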
Peg3 prom inh-1 = inhibitors of Peg3 promoter. HeLa PEG-Prom luciferase reporter, luminescence, overnight. inhibition, % at 20 µM. 1.7% of 360,000 active. AID 588405;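 active = inhibition of at least 50% at 20 µM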
Peg3 prom inh-2 = confirmation of Peg3 promoter inhibitors; 84% of 1,300 active; AID 602417; HeLa PEG-Prom luciferase reporter, luminescence, overnight; inhibition, % at 20 µM; shares compounds with Peg3 prom inh-1;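 active = at 20 µM dose, 40% or more inhibition averaged across four replicates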
* marks the source's active call; other numbers are inactive results; ? = inconclusive; . = no result given.

SMILES	Shn3 3UTR inh	HIF-2a block	KKLEB tox	TRPM1 prom inh	CF NFkB block	Peg3 prom inh-1	Peg3 prom inh-2
Cc1ccc2c(c1)/C(=C/c1ccccc1)C(=O)N2	-15.0	-7.3	2.3	3.7	7.7	10.7	.
COC(=O)c1cc(=O)n(Cc2ccc(OC)cc2)c(=NCc2ccc(OC)cc2)s1	0.9	14.7	1.6	12.4	3.4	12.0	.
CCOc1ccc2nc(NC(=O)c3ccccn3)sc2c1	64.9	-16.9	-37.6	80.1*	-5.0	103.5*	90.5*
COc1ccc(C2NCCc3c2[nH]c2ccccc32)cc1COc1ccc(F)cc1 (stereo not drawn)	-28.2	6.6	-27.7	21.6	33.4	96.7*	98.0*
Cc1cc(C)nc(N2CCCC(C(=O)NCCC3=CCCCC3)C2)n1 (stereo not drawn)	0.6	3.6	7.5	0.0	4.5	-5.6	.
CC(C)N(C)c1ncnc2c1ncn2[C@H]1CN(Cc2cccs2)C[C@@H](CO)O1	1.4	1.1	0.3	.	4.1	9.7	.
CC(C)CC(NS(=O)(=O)OCC(Cl)(Cl)Cl)c1ccccc1 (stereo not drawn)	24.2	29.1	14.0	-0.7	13.8	56.5*	44.8*
CC(C)Cc1ccc(C(C)C(N)=NCCc2ccccc2)cc1 (stereo not drawn)	2.4	9.8	-27.6	70.6*	9.6	104.0*	99.2*
CC(C)(C)c1cc[n+](/C(C(=S)Nc2ccccc2F)=C(/[O-])c2ccc3c(c2)OCCO3)cc1	-10.2	-93.0	7.7	-0.7	5.6	-57.7	.
COc1cc(SC)ccc1C(=O)Nc1ccc2ncccc2c1	-102.2	-191.0	-5.1	-19.8	-15.6	-274.2	.
COc1cc([C@H]2Oc3cc([C@H]4Oc5cc(O)cc(O)c5C(=O)[C@@H]4O)ccc3O[C@@H]2CO)ccc1O	-5.2	0.5	-1.4	0.3	20.2	-7.5	.
COc1ccc(/C=C/C(=O)c2ccc3c4c(cccc24)CC3)cc1OC	12.8	-40.5	-27.2	-7.4	28.3	69.1*	83.8*
CCSc1nc(-c2ccccc2)c2cc(Cl)ccc2n1	7.6	15.6	4.9	-1.4	18.5	14.0	.
O=C(NCCN1CCCC(O)C1)c1cc(COc2cccc(C(F)(F)F)c2)on1 (stereo not drawn)	-16.8	-16.2	2.3	.	7.8	3.9	.
COc1ccc(CC(=O)Nc2nc(OCC(F)(F)F)cnc2-c2ccc(Cl)cc2Cl)cc1	16.0	9.0	-19.9	.	30.5	7.4	.
COc1cccc(/C=N/NC(=O)c2c(-c3ccccc3)noc2C)c1O	88.3*	-6.7	-11.4	47.2	6.8	55.2*	56.2*
NC(=O)CC(NC(=O)Cc1cccc2ccccc12)c1ccc(NCCOc2ccccc2)c([N+](=O)[O-])c1 (stereo not drawn)	13.5	11.0	-18.8	-16.1	-15.0	54.2*	27.1
COc1ccc(-n2cc(-c3ccccc3)c3c(N4CCOCC4)ncnc32)cc1	24.4	22.1	-100.0*	8.8	93.6*	61.0*	67.7*
CC1(C)Cc2c(sc(NC(=O)c3ccc4c(c3)OCCO4)c2C(N)=O)C(C)(C)N1	-29.9	16.9	3.4	0.1	8.4	17.9	.
Cn1cc(/C=C/c2cc[n+](C)cc2)c2cc(F)ccc21	8.9	12.4	12.1	38.0	-79.0	18.8	.
CC(C)c1cccc(-c2csc(C(O)c3cccc(Cl)c3)n2)c1 (stereo not drawn)	7.0	1.0	9.5	.	6.9	31.2	.
O=C(CN1C(=O)c2ccccc2S1(=O)=O)NC1CCCC1	-19.7	-20.4	-11.4	-1.1	10.3	1.6	.
Cc1csc(SCC(=O)Nc2ccccc2C)n1	-6.4	-34.4	0.7	-4.5	4.3	-20.4	.
C=CCn1c(COc2ccccc2)nnc1SC(C)C(=O)N/N=C/c1cc(Cl)ccc1O (stereo not drawn)	?	11.2	-6.2	?	2.7	60.5*	71.1*
Cc1c(OCC(=O)NC2CC(C)(C)NC(C)(C)C2)ccc2c1oc(=O)c1ccccc12	11.7	-10.7	-1.0	75.6*	-3.4	100.3*	85.4*
SMILES	Shn3 3UTR inh	HIF-2a block	KKLEB tox	TRPM1 prom inh	CF NFkB block	Peg3 prom inh-1	Peg3 prom inh-2
CC(C)CC(N)c1csc(Nc2ccc(C(=O)c3ccccc3)cc2)n1 (stereo not drawn)	48.7	1.9	-22.3	.	38.8	53.0*	93.7*
COc1ccc(C(NC(=O)C2CCN(CCOc3ccc(Cl)cc3Cl)CC2)c2ccccc2C)cn1 (stereo not drawn)	-6.8	-16.7	-23.5	.	13.2	0.9	.
COc1cccc2ccc(CC(O)(c3ccccc3)c3ccccc3)nc12	14.3	25.5	-10.8	.	15.2	5.4	.
CCN(CC)CCNC(=O)c1ccc(NC(=O)c2cccc(S(=O)(=O)N(C)C3CCCCC3)c2)cc1	7.0	24.4	-18.8	73.2*	10.7	82.6*	89.1*
CN(C)c1ccc(-c2nc3ccccn3c2/N=C/c2ccc(Br)cc2)cc1	23.9	35.9	-9.4	-2.7	-7.5	54.1*	40.9*
COc1ccc(N(CC(=O)NCc2cccs2)S(=O)(=O)c2cccc(C)c2)cc1	-2.7	4.4	5.3	-5.3	0.8	-14.2	.
COc1ccc(CCNc2ccc(C(CC(N)=O)NC(=O)c3ccc(Br)cc3)cc2[N+](=O)[O-])cc1 (stereo not drawn)	39.1	20.0	-18.6	2.4	5.8	69.3*	19.4
CN[C@H]1C[C@H]2c3[nH]c4ccc(-c5ccc(OC)cc5)cc4c3CCN2C(=O)[C@H]1[C@H](C)O	8.6	-3.4	-11.6	.	34.6	101.2*	98.3*
COc1cc(OC)cc(-c2c(-c3cccs3)c3cc(-c4ccc(N(C)C)nc4)ccc3n2C)c1	-0.7	8.5	-9.8	-15.1	16.8	52.0*	24.6
COc1ccc(-c2csc(NC(=O)C3COc4ccccc4O3)n2)cc1OC (stereo not drawn)	14.5	-3.0	-16.3	.	28.3	65.6*	39.7
CCN1CCN(Cc2ccc(C(=O)Nc3ccc(C)c(NCc4cnc(NC(=O)OC)cn4)c3)cc2C(F)(F)F)CC1	4.7	-24.1	1.0	7.8	14.0	2.3	.
CCCOc1ccc2cc(-c3ccccn3)c(=O)oc2c1	59.7	55.1*	-45.8	51.1	-13.5	74.4*	68.0*
COc1ccc(OC)c(-c2nn(-c3ccccc3)cc2C(=O)NC2(C)CCS(=O)(=O)C2)c1 (stereo not drawn)	13.1	15.6	7.4	.	-2.6	10.8	.
CN(C)CCNc1ccc2ncn3c4ccc(O)cc4c(=O)c1c23	-28.9	49.3*	-14.1	83.3*	19.0	101.4*	71.1*
CCCCN(C)C(=O)c1ccc(Nc2nc(C(N)CCc3ccccc3)cs2)nc1 (stereo not drawn)	15.6	-14.3	2.0	.	-12.2	60.7*	82.9*
CCN1CCN(Cc2c(O)ccc3c2O/C(=C\C=C\c2ccccc2)C3=O)CC1	0.5	91.8*	-2.7	57.1	20.9	107.9*	76.6*
